# Test results published in PubChem BioAssay AID652128 (Broad Institute, 2013).
# The other results are listed elsewhere or left out. Results filed as inconclusive are left out. Activity calls are given as the source filed them.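 How the source made its calls: active means fitted half-maximal concentration for signal loss at or below twice the highest dose tested, in every separate run (actives reach about 64 µM in these data); inconclusive means runs disagree, or flat partial signal loss, or poor fit; inactive means the rest.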
# Experiment: DNA-binding compounds via dye displacement, dose response, artefact control for RAD52 inhibitor project, biochemical, fluorescence polarization, cherry-pick (AID 652128)
# Details: Salmon sperm DNA/acridine orange FP displacement
Structure (SMILES),outcome,AC50
COc1ccc2c(c1O)-c1cccc3c1[C@@H](C2)N(C)CC3,inactive,–
C[N+]1(C)CCOC(O)(c2ccc(-c3ccc(C4(O)C[N+](C)(C)CCO4)cc3)cc2)C1 (stereo not given),inactive,–
CC1=CC(=Cc2sc3ccccc3[n+]2C)C=C(C)O1,inactive,–
CCCCCCCCCCCCn1ccc(=N)cc1,inactive,–
CCOc1cccc(=NC2CCCCC2)c2c(C)[nH]c(C)c12,–,36 µM (active)
